Results reported in PubChem BioAssay.
For some of these results: Results with a measured potency or affinity are listed apart. Activity calls are given as the source filed them. Unless noted, the rule behind the calls is not given here.

What follows are compounds tested against Calcium-dependent protein kinase 1 (Plasmodium falciparum (isolate 3D7)) (UniProt P62344) (assay: PfCDPK1 kinase inhibitors, biochemical, TCAMS library (AID 1159585; cut-off not given, nearly all actives have IC50 up to about 0.98 µM;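 note: inhibitors leave more ATP so luminescence rises with inhibition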)). Conditions: recombinant PfCDPK1, Kinase-Glo ATP depletion luminescence.
Calcium-dependent protein kinase 1 (Plasmodium falciparum (isolate 3D7)), sequence (P62344 whole entry, looked up): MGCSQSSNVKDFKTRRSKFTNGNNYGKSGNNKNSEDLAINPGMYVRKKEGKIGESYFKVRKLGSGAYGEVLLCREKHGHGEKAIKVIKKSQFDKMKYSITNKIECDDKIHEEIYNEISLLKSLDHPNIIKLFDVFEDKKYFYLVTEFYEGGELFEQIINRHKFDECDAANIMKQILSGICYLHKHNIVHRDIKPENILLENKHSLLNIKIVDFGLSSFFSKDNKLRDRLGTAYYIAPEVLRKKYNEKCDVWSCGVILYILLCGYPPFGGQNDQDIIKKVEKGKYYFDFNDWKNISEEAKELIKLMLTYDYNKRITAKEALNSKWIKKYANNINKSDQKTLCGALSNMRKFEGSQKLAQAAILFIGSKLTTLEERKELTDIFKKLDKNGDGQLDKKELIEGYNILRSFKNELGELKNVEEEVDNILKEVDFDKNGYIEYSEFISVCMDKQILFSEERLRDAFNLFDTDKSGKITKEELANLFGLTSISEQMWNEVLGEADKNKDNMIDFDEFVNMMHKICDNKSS

outcome, inactive:
CCc1cccc(NC(=O)/C=C/c2ccc3c(c2)CN(C)CC3)c1
CC1CN(Cc2csc(Nc3ccccc3)n2)CC(C)O1 (stereo not drawn)
CCCCCCCCc1c(C)[nH]c(C)c(I)c1=O
CCc1cc2c3c(N)nc(N)nc3ccc2n1CC
Cc1cc(-c2ccc3c(c2)CCN(CCC2CCC(NC(=O)/C=C/c4cccc(Cl)c4)CC2)CC3)on1 (stereo not drawn)
CCCCCCc1cnc2nc(N)nc(N)c2c1C
N#Cc1ccc(NC(=O)NC2CCN(CCCCCNC(=O)/C=C/c3ccc(Cl)c(Cl)c3)CC2)cc1
CN1CCN(CCNc2c3ccccc3nc3c2ccc2ccccc23)CC1

The compounds below were run against Plasmodium falciparum protein kinase 6 (PK6, PF3D7_1337100) (UniProt Q8IDW1) (assay: PfPK6 kinase inhibitors, biochemical, TCAMS library (AID 1159586)). Conditions: recombinant PfPK6, Kinase-Glo ATP depletion luminescence.
Plasmodium falciparum protein kinase 6 (PK6, PF3D7_1337100), sequence (Q8IDW1 1-305): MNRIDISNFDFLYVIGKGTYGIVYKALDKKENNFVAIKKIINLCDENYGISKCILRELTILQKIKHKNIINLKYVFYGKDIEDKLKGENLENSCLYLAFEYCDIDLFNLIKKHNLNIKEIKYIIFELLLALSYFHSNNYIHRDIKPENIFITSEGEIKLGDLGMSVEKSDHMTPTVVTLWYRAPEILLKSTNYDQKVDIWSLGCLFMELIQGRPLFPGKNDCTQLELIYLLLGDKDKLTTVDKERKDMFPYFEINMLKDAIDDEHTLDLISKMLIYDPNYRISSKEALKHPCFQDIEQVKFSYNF

outcome, inactive:
O=C(Nc1ccc2nccc(N3CCN4CCC[C@H]4C3)c2c1)c1ccc(Cl)c(Cl)c1
NC(=O)c1cccc(C(=O)Nc2cccc(-c3ccc(-c4nc5ccccc5[nH]4)s3)c2)c1
COc1ccc(CCNCCCCCCNCCc2ccc(-c3ccccc3)cc2)cc1OC
CC(ON1C(N)=NC(N)=NC1(C)C)c1ccccc1 (stereo not drawn)
CC(C)CCN1CCC(Oc2cccc(NC(=O)c3ccc(C(F)(F)F)cc3)c2)CC1
CCc1cn2c3c(cc(C(=O)N[C@@H](Cc4ccccc4)[C@H](O)CNC4CC4)cc13)N(CC)S(=O)(=O)CC2
Cc1cccc2[nH]c(-c3ccc(-c4cccc(NC(=O)C(C)CN(C)C)c4)s3)nc12 (stereo not drawn)
CCn1c(C(C)C)cc2c3c(N)nc(N)nc3ccc21
COc1ccc(NC(=O)Nc2cccc(-c3ccc(-c4nc5c(C)cccc5[nH]4)s3)c2)cc1
C=C(C)C1CC=C(CN2CCC(N3CCc4cc(NC(=O)c5cc(C)on5)ccc43)C2)CC1 (stereo not drawn)
O=C(Nc1ccccc1Cl)c1cc2ccccc2cc1O
CCCCN1CCN(Cc2cccc(NC(=O)c3ccc(Cl)c(Cl)c3)c2)CC1
c1cn(-c2ccc(CNc3nccc(Nc4ccc(OCCN5CCOCC5)cc4)n3)cc2)cn1
CCN(Cc1ccccc1)C1CCN(Cc2cc(Br)ccc2O)CC1
O=C(Nc1ccc(OC2CCN(Cc3ccc(F)cc3)CC2)c(Cl)c1)c1ccccc1
COc1ccccc1NC(=O)NC1CCN(CCCCCNC(=O)/C=C/c2ccc(Cl)c(Cl)c2)CC1
CCOC(=O)NC1=NC(C)(C)N(OCCCOc2ccc(C)cc2C)C(NC(=O)OCC)=N1
Cc1ccc2c(c1)c(-c1ccccc1)c(-c1ccccc1)n2CC(O)CN1CCN(CC=Cc2ccccc2)CC1 (stereo not drawn)
COc1ccc2nccc(NC(=O)C3(O)CCC(NCc4ccc5c(c4)NCCS5)CC3)c2n1 (stereo not drawn)
O=C(NCc1ccc(F)cc1)c1cnc(N2CCN(c3ccncc3)CC2)c(Cl)c1
CC1(C)N=C(N)N=C(N)N1OCCc1ccccc1
Cc1ccccc1C1CCN(C2CCC(NC(=O)c3cc4cc(C(C)C)ccc4[nH]3)CC2)CC1 (stereo not drawn)
O=C(NCC1CCN(Cc2cccc(C(F)(F)F)c2)C1)c1cc(-c2cccc(Cl)c2)cs1 (stereo not drawn)
COc1ccc(CCNCCCCCCNCCc2ccc(Cl)c3ccccc23)cc1OC
Cn1nccc1C(=O)NCCNCc1cccc(-c2csc(-c3nc4ccccc4[nH]3)c2)c1
c1ccc(COc2ccccc2COc2ccccc2-c2ccc3cccnc3n2)cc1
O=C(/C=C/c1ccc(Cl)c(Cl)c1)NCCCCCN1CCC(NC(=O)Nc2ccc(F)c(Cl)c2)CC1
CN(C)Cc1cccc2[nH]c(-c3csc(Cc4cc(Cl)ccc4OCc4ccccc4)n3)nc12
Cc1c(-c2cccc(C(C)(C)NC3CCN(Cc4ccccc4)CC3)c2)cnc(N)c1C
CCc1sc(N2CCN(C)CC2)nc1C(=O)Nc1ccc(F)cc1C(F)(F)F
Cc1cc(NN=Cc2cccc(Cl)c2)c2cc(F)ccc2n1
COc1cccc(C(=O)NCCc2cccc(Cl)c2)c1Oc1ccccc1
CCc1cccc(NC(=O)/C=C/c2ccc3c(c2)CN(C)CC3)c1
CC1CN(Cc2csc(Nc3ccccc3)n2)CC(C)O1 (stereo not drawn)
CCCCCCCCc1c(C)[nH]c(C)c(I)c1=O
CCc1cc2c3c(N)nc(N)nc3ccc2n1CC
Cc1cc(-c2ccc3c(c2)CCN(CCC2CCC(NC(=O)/C=C/c4cccc(Cl)c4)CC2)CC3)on1 (stereo not drawn)
CCCCCCc1cnc2nc(N)nc(N)c2c1C
N#Cc1ccc(NC(=O)NC2CCN(CCCCCNC(=O)/C=C/c3ccc(Cl)c(Cl)c3)CC2)cc1
CN1CCN(CCNc2c3ccccc3nc3c2ccc2ccccc23)CC1

Each compound was assayed against Protein kinase 7 (PK7), Plasmodium falciparum 3D7 (PF3D7_0213400) (UniProt Q7YTF7) (assay: inhibition of Plasmodium PK7 catalytic activity – biochemical, TCAMS antimalarial set, Kinase-Glo luminescence (AID 1159587)). Conditions: recombinant PfPK7, Kinase-Glo ATP depletion luminescence.
Protein kinase 7 (PK7), Plasmodium falciparum 3D7 (PF3D7_0213400), sequence (Q7YTF7 1-343): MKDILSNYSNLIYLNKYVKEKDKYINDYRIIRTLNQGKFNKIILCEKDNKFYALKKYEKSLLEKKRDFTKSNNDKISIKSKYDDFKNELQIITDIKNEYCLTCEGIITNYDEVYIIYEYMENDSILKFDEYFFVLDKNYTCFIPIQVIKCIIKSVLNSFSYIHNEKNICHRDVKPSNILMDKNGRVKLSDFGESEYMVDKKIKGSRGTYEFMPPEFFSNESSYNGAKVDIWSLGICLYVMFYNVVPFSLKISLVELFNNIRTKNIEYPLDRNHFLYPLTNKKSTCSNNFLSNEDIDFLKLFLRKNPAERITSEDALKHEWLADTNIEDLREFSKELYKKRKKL

outcome, inactive:
O=C(Nc1ccc2nccc(N3CCN4CCC[C@H]4C3)c2c1)c1ccc(Cl)c(Cl)c1
NC(=O)c1cccc(C(=O)Nc2cccc(-c3ccc(-c4nc5ccccc5[nH]4)s3)c2)c1
COc1ccc(CCNCCCCCCNCCc2ccc(-c3ccccc3)cc2)cc1OC
CC(ON1C(N)=NC(N)=NC1(C)C)c1ccccc1 (stereo not drawn)
CC(C)CCN1CCC(Oc2cccc(NC(=O)c3ccc(C(F)(F)F)cc3)c2)CC1
CCc1cn2c3c(cc(C(=O)N[C@@H](Cc4ccccc4)[C@H](O)CNC4CC4)cc13)N(CC)S(=O)(=O)CC2
Cc1cccc2[nH]c(-c3ccc(-c4cccc(NC(=O)C(C)CN(C)C)c4)s3)nc12 (stereo not drawn)
CCn1c(C(C)C)cc2c3c(N)nc(N)nc3ccc21
COc1ccc(NC(=O)Nc2cccc(-c3ccc(-c4nc5c(C)cccc5[nH]4)s3)c2)cc1
C=C(C)C1CC=C(CN2CCC(N3CCc4cc(NC(=O)c5cc(C)on5)ccc43)C2)CC1 (stereo not drawn)
O=C(Nc1ccccc1Cl)c1cc2ccccc2cc1O
CCCCN1CCN(Cc2cccc(NC(=O)c3ccc(Cl)c(Cl)c3)c2)CC1
c1cn(-c2ccc(CNc3nccc(Nc4ccc(OCCN5CCOCC5)cc4)n3)cc2)cn1
CCN(Cc1ccccc1)C1CCN(Cc2cc(Br)ccc2O)CC1
O=C(Nc1ccc(OC2CCN(Cc3ccc(F)cc3)CC2)c(Cl)c1)c1ccccc1
COc1ccccc1NC(=O)NC1CCN(CCCCCNC(=O)/C=C/c2ccc(Cl)c(Cl)c2)CC1
CCOC(=O)NC1=NC(C)(C)N(OCCCOc2ccc(C)cc2C)C(NC(=O)OCC)=N1
Cc1ccc2c(c1)c(-c1ccccc1)c(-c1ccccc1)n2CC(O)CN1CCN(CC=Cc2ccccc2)CC1 (stereo not drawn)
COc1ccc2nccc(NC(=O)C3(O)CCC(NCc4ccc5c(c4)NCCS5)CC3)c2n1 (stereo not drawn)
O=C(NCc1ccc(F)cc1)c1cnc(N2CCN(c3ccncc3)CC2)c(Cl)c1
CC1(C)N=C(N)N=C(N)N1OCCc1ccccc1
Cc1ccccc1C1CCN(C2CCC(NC(=O)c3cc4cc(C(C)C)ccc4[nH]3)CC2)CC1 (stereo not drawn)
O=C(NCC1CCN(Cc2cccc(C(F)(F)F)c2)C1)c1cc(-c2cccc(Cl)c2)cs1 (stereo not drawn)
COc1ccc(CCNCCCCCCNCCc2ccc(Cl)c3ccccc23)cc1OC
Cn1nccc1C(=O)NCCNCc1cccc(-c2csc(-c3nc4ccccc4[nH]3)c2)c1
c1ccc(COc2ccccc2COc2ccccc2-c2ccc3cccnc3n2)cc1
O=C(/C=C/c1ccc(Cl)c(Cl)c1)NCCCCCN1CCC(NC(=O)Nc2ccc(F)c(Cl)c2)CC1
CN(C)Cc1cccc2[nH]c(-c3csc(Cc4cc(Cl)ccc4OCc4ccccc4)n3)nc12
Cc1c(-c2cccc(C(C)(C)NC3CCN(Cc4ccccc4)CC3)c2)cnc(N)c1C
CCc1sc(N2CCN(C)CC2)nc1C(=O)Nc1ccc(F)cc1C(F)(F)F
Cc1cc(NN=Cc2cccc(Cl)c2)c2cc(F)ccc2n1
COc1cccc(C(=O)NCCc2cccc(Cl)c2)c1Oc1ccccc1
CCc1cccc(NC(=O)/C=C/c2ccc3c(c2)CN(C)CC3)c1
CC1CN(Cc2csc(Nc3ccccc3)n2)CC(C)O1 (stereo not drawn)
CCCCCCCCc1c(C)[nH]c(C)c(I)c1=O
CCc1cc2c3c(N)nc(N)nc3ccc2n1CC
Cc1cc(-c2ccc3c(c2)CCN(CCC2CCC(NC(=O)/C=C/c4cccc(Cl)c4)CC2)CC3)on1 (stereo not drawn)
CCCCCCc1cnc2nc(N)nc(N)c2c1C
N#Cc1ccc(NC(=O)NC2CCN(CCCCCNC(=O)/C=C/c3ccc(Cl)c(Cl)c3)CC2)cc1
CN1CCN(CCNc2c3ccccc3nc3c2ccc2ccccc23)CC1
